From the supplement of paper PMC6992640

system: HCI01 (cells of a triple-negative basal-like breast cancer xenograft); assay: cell viability of combination (% of vehicle); higher = less cytotoxic; details: 1 µM; 72 h; partner dose: 10 nM
Method: (§1)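 PDX cells were treated for 72 h with each drug at 1 µM plus carfilzomib (10 nM; 100 nM for WHIM2). Luciferase viability is expressed as percent of vehicle.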

| Structure (SMILES) | cell viability of combination |
| --- | --- |
| COC1=C(OC)C(=O)C(CCCCCCCCCCO)=C(C)C1=O [Idebenone] + CC(C)C[C@H](NC(=O)[C@H](CCc1ccccc1)NC(=O)CN1CCOCC1)C(=O)N[C@@H](Cc1ccccc1)C(=O)N[C@@H](CC(C)C)C(=O)[C@@]1(C)CO1 [Carfilzomib] | 82.8 |
| Clc1ccc(CSC(Cn2ccnc2)c2ccc(Cl)cc2Cl)cc1.O=[N+]([O-])O (configuration not stated) [Sulconazole Nitrate] + CC(C)C[C@H](NC(=O)[C@H](CCc1ccccc1)NC(=O)CN1CCOCC1)C(=O)N[C@@H](Cc1ccccc1)C(=O)N[C@@H](CC(C)C)C(=O)[C@@]1(C)CO1 [Carfilzomib] | 93.5 |
| COc1cccc2c1C(=O)c1c(O)c3c(c(O)c1C2=O)CC(O)(C(=O)CO)CC3OC1CC(N)C(O)C(C)O1.Cl (configuration not stated) [Epirubicin HCl] + CC(C)C[C@H](NC(=O)[C@H](CCc1ccccc1)NC(=O)CN1CCOCC1)C(=O)N[C@@H](Cc1ccccc1)C(=O)N[C@@H](CC(C)C)C(=O)[C@@]1(C)CO1 [Carfilzomib] | 73.9 |

system: UCD52 (cells of a triple-negative basal-like breast cancer xenograft); assay: as above; details: 1 µM; 72 h; partner dose: 10 nM
Method: as §1

| Structure (SMILES) | cell viability of combination |
| --- | --- |
| COC(=O)C1=C(C)NC(C)=C(C(=O)OC2CCCN(Cc3ccccc3)C2)C1c1cccc([N+](=O)[O-])c1.Cl (configuration not stated) [Benidipine HCl] + CC(C)C[C@H](NC(=O)[C@H](CCc1ccccc1)NC(=O)CN1CCOCC1)C(=O)N[C@@H](Cc1ccccc1)C(=O)N[C@@H](CC(C)C)C(=O)[C@@]1(C)CO1 [Carfilzomib] | 57.7 |
| Nc1c(CC(=O)[O-])cccc1C(=O)c1ccccc1.O.[Na+] [Amfenac Sodium Monohydrate] + CC(C)C[C@H](NC(=O)[C@H](CCc1ccccc1)NC(=O)CN1CCOCC1)C(=O)N[C@@H](Cc1ccccc1)C(=O)N[C@@H](CC(C)C)C(=O)[C@@]1(C)CO1 [Carfilzomib] | 66.3 |
| C1=C\COCc2cc(ccc2OCCN2CCCC2)Nc2nccc(n2)-c2cccc(c2)COC/1 [Pacritinib] + CC(C)C[C@H](NC(=O)[C@H](CCc1ccccc1)NC(=O)CN1CCOCC1)C(=O)N[C@@H](Cc1ccccc1)C(=O)N[C@@H](CC(C)C)C(=O)[C@@]1(C)CO1 [Carfilzomib] | 57.9 |
| Nc1ncn(C2OC(CO)C(O)C2O)c(=O)n1 (configuration not stated) [5-Azacytidine] + CC(C)C[C@H](NC(=O)[C@H](CCc1ccccc1)NC(=O)CN1CCOCC1)C(=O)N[C@@H](Cc1ccccc1)C(=O)N[C@@H](CC(C)C)C(=O)[C@@]1(C)CO1 [Carfilzomib] | 68.2 |
| Cl.Nc1ccn(C2OC(CO)C(O)C2O)c(=O)n1 (configuration not stated) [Cytarabine hydrochloride] + CC(C)C[C@H](NC(=O)[C@H](CCc1ccccc1)NC(=O)CN1CCOCC1)C(=O)N[C@@H](Cc1ccccc1)C(=O)N[C@@H](CC(C)C)C(=O)[C@@]1(C)CO1 [Carfilzomib] | 77.1 |
| O=C(O)CO.[NH2-].[NH2-].[Pt+2] [Nedaplatin] + CC(C)C[C@H](NC(=O)[C@H](CCc1ccccc1)NC(=O)CN1CCOCC1)C(=O)N[C@@H](Cc1ccccc1)C(=O)N[C@@H](CC(C)C)C(=O)[C@@]1(C)CO1 [Carfilzomib] | 68.8 |
| Clc1ccc(COC(Cn2ccnc2)c2ccc(Cl)cc2Cl)c(Cl)c1.O=[N+]([O-])O (configuration not stated) [Miconazole Nitrate] + CC(C)C[C@H](NC(=O)[C@H](CCc1ccccc1)NC(=O)CN1CCOCC1)C(=O)N[C@@H](Cc1ccccc1)C(=O)N[C@@H](CC(C)C)C(=O)[C@@]1(C)CO1 [Carfilzomib] | 59.3 |
| O=C1C=CC=CC1=C1NC(=C2C=CC=CC2=O)N(c2ccc(C(=O)O)cc2)N1 [Deferasirox] + CC(C)C[C@H](NC(=O)[C@H](CCc1ccccc1)NC(=O)CN1CCOCC1)C(=O)N[C@@H](Cc1ccccc1)C(=O)N[C@@H](CC(C)C)C(=O)[C@@]1(C)CO1 [Carfilzomib] | 61.2 |
| Cc1nc(Nc2ncc(C(=O)Nc3c(C)cccc3Cl)s2)cc(N2CCN(CCO)CC2)n1 + CC(C)C[C@H](NC(=O)[C@H](CCc1ccccc1)NC(=O)CN1CCOCC1)C(=O)N[C@@H](Cc1ccccc1)C(=O)N[C@@H](CC(C)C)C(=O)[C@@]1(C)CO1 [Carfilzomib] | 32.4 |
